Assay in all cases: qHTS profiling for inhibitors of Plasmodium falciparum proliferation (AID 504749); note: nearly all actives have a fitted effect of over 60% in size
Conditions in all cases: P. falciparum in erythrocytes, SYBR Green DNA, 72 h; series mostly up to 28.7 µM

The subject of one assay is CP211. An outline of the steps: (§1)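 Three-day growth assay of blood-stage parasites in erythrocytes (0.3% parasitemia, 2.5% hematocrit) at 37 C, 5% CO2, quantified by SYBR Green DNA staining after overnight detergent lysis.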
A further assay relates to CP215. Summed up:
as §1

The test system of another assay is CP217. Summed up:
as §1

The subject of another assay is CP237. Summed up:
as §1

The next assay deals with CP238. Summed up:
as §1

Another assay has as its system CP247. Summed up: as §1
For another assay, the system named is CP250. Summed up:
as §1

For another assay, the system named is CP252. An outline of the steps:
as §1

A further assay deals with CP256. Summed up:
as §1

Molecules are shown by their SMILES. Records with an inconclusive call do not appear. Calls of active or inactive are those of the source. Calls come from the whole dose curve; as a rule, active = well fitted inhibition curve with a large enough effect; inconclusive = small, poorly fitted or top-dose-only effect; inactive = flat fitted curve, though single readings scatter.
Potency is the fitted concentration of half-maximal effect.

For `CCCCCCCCCCCC(=O)[O][Sn]([CH2]CCC)([CH2]CCC)[O]C(=O)CCCCCCCCCCC`, the Potency entry in the assay with CP211, in the assay with CP215, with CP217, in the assay with CP238, in the assay on CP247 and in the assay on CP250 was “inactive” in each case. Moreover, the Potency entry in the assay on CP252 and in the assay on CP256 was “inactive” throughout. In addition, in the assay with CP237, the Potency was 10 µM (active).
Regarding `CCCCCCCCCCCCCCCCCC(=O)O`, the Potency entry with CP215, in the assay with CP217, with CP237, with CP238, in the assay on CP247 and with CP250 was “inactive” in each case. Besides, the Potency entry with CP252 and in the assay with CP256 was “inactive” in each case.
For `CN1[C@@H]2CC[C@H]1CC(OC(c1ccccc1)c1ccccc1)C2` (some centres undefined), the Potency with CP217 and in the assay with CP256 was 12.6 µM (active) throughout. In addition, the Potency result in the assay on CP250 is “inactive”.
Turning to `O=C1CN(/N=C/c2ccc(-c3ccc([N+](=O)[O-])cc3)o2)C(=O)N1`, the Potency entry with CP211, with CP217, in the assay on CP238, in the assay on CP250, in the assay with CP252 and with CP256 was “inactive” each time. Moreover, in the assay on CP247, the Potency was 4.47 µM (active).
In the case of `[O-][n+]1ccccc1SSc1cccc[n+]1[O-]`, the Potency with CP211 was 1.07 µM (active); in the assay with CP215, 1.35 µM (active); in the assay with CP217, 1.26 µM (active); with CP237, 0.891 µM (active); in the assay with CP238 it was 1.12 µM (active); in the assay on CP247 it was 0.891 µM (active). For the same compound, the results for the Potency in the assay with CP250, in the assay on CP252 and with CP256 were 0.708 µM (active), 1 µM (active) and 2 µM (active), respectively.
For the compound `O=c1[nH]c2ccccc2n1CCCN1CCN(C(c2ccccc2)c2ccccc2)CC1`, the Potency with CP237 was 8.91 µM (active).
For `C[S+](CC[C@H](N)C(=O)O)C[C@H]1O[C@@H](n2cnc3c(N)ncnc32)[C@H](O)[C@@H]1O` (some centres undefined), the Potency entry in the assay on CP211, in the assay on CP215, in the assay with CP237 and in the assay on CP252 was “inactive” each time.
For the compound `O=C(O)c1cc(O)c(O)c(O)c1`, the Potency result with CP211, with CP215, in the assay with CP217, with CP238, with CP252 and in the assay with CP256 was “inactive” throughout. Moreover, the Potency in the assay on CP250 was 5.62 µM (active).
As for `C=CCN1C(=O)C(CC(C)C)NC1=S` (centres undefined), the Potency entry with CP211, in the assay on CP215, in the assay with CP217, in the assay with CP237, with CP238 and in the assay with CP247 was “inactive” throughout. Further, the Potency entry in the assay on CP250, in the assay with CP252 and in the assay on CP256 was “inactive” throughout.
For `O=C(O)Cc1ccc(-c2ccccc2)cc1`, the Potency entry in the assay on CP211, in the assay with CP215, with CP217, in the assay with CP237, in the assay with CP238 and in the assay with CP247 was “inactive” throughout. Besides, the Potency result in the assay with CP250, in the assay with CP252 and with CP256 was “inactive” each time.
Consider `COC(=O)C1=C(C)NC(C)=C(C(=O)OCC(C)C)C1c1ccccc1[N+](=O)[O-]` (centres undefined), for which, in the assay with CP256, the Potency was 10 µM (active).
`CCOc1ccc2nc(S(N)(=O)=O)sc2c1`: the Potency entry in the assay with CP215, with CP217, in the assay on CP237, with CP238, in the assay with CP247 and in the assay on CP250 was “inactive” each time. The Potency result in the assay on CP252 and with CP256 was “inactive” in each case.
Take `Cc1[nH]cnc1CN1CCc2c(c3ccccc3n2C)C1=O`: the Potency result in the assay on CP211, in the assay with CP215, with CP217, with CP237, in the assay on CP238 and in the assay with CP247 was “inactive” in each case. In addition, the Potency result in the assay with CP250, in the assay on CP252 and in the assay with CP256 was “inactive” throughout.
Turning to `Nc1ccc(O)c(C(=O)O)c1`, the Potency entry with CP211, in the assay on CP215, in the assay on CP217, in the assay on CP237, in the assay with CP238 and with CP247 was “inactive” in each case. Further, the Potency entry with CP250, with CP252 and with CP256 was “inactive” in each case.
As for `CCCCCC[C@@H](O)C/C=C\CCCCCCCC(=O)O`, the Potency entry in the assay on CP211, in the assay with CP215, in the assay on CP217, in the assay with CP237, with CP238 and in the assay with CP247 was “inactive” each time. Also, the Potency result in the assay with CP250, in the assay with CP252 and in the assay on CP256 was “inactive” each time.
For the compound `C=CCCCCCCCCC(=O)O`, the Potency entry with CP211, in the assay on CP215, in the assay with CP217, in the assay with CP237, in the assay on CP238 and with CP247 was “inactive” throughout. In addition, the Potency result in the assay on CP250, with CP252 and in the assay with CP256 was “inactive” each time.
Turning to `Clc1ccccc1-c1nc(-c2ccncc2)no1`, the Potency entry in the assay on CP211, with CP215, in the assay with CP217, with CP237, in the assay with CP238 and with CP247 was “inactive” in each case. Moreover, the Potency result with CP250, in the assay on CP252 and in the assay with CP256 was “inactive” in each case.
Consider `Cc1nc2ccccc2n1Cc1ccc(Cl)cc1`, for which the Potency entry with CP237, in the assay with CP238 and in the assay with CP250 was “inactive” in each case.
With `c1ccc2sc(SSc3nc4ccccc4s3)nc2c1`, the Potency entry in the assay with CP211, in the assay on CP215, in the assay with CP217, in the assay on CP237, in the assay with CP238 and with CP247 was “inactive” each time. Besides, the Potency result with CP250, with CP252 and in the assay on CP256 was “inactive” throughout.
As for `N=c1ccn2c(n1)O[C@H]1[C@H](O)[C@@H](CO)O[C@H]12`, the Potency result in the assay with CP211, in the assay with CP215, in the assay with CP217, with CP237, in the assay with CP238 and in the assay on CP247 was “inactive” throughout. Also, the Potency result in the assay with CP250, in the assay on CP252 and with CP256 was “inactive” throughout.
Take `COc1cc(/C=C/C(=O)CC(=O)/C=C/c2ccc(O)c(OC)c2)ccc1O`: the Potency was 16.9 µM (active) in the assay on CP215, 8.91 µM (active) in the assay on CP247 and 8.91 µM (active) in the assay on CP250.

The values above are taken from PubChem BioAssay (NCATS).
